Resorufin fluor: resorufin region autofluorescence. AID 588. Compound fluorescence, resorufin region 547/598 nm, buffer; stronger effect = higher value. 59,000 tested, 0.04% active. max dye-equivalent concentration, M
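Compounds in 100 mM Tris buffer, pH 8.0, incubated 15 min at room temperature, then read with 547 nm excitation and 598 nm emission filters. Fluorescence was converted to dye-equivalent concentration using an on-plate six-point resorufin standard curve.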
A488 fluor: A488 region autofluorescence. AID 591. compound autofluorescence, A488 spectral region, dye equivalency; Compound Type: qHTS ECL - MLSMR. 59,000 tested, 0.1% active. max dye equivalency, M
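Spectroscopic profiling in the A488 region: compounds in pH 8.0 Tris (100 mM), 15 min RT, CCD imaging with 480 nm excitation and 540 nm emission; responses normalized against A488 dye standards.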
Fluorescein fluor: fluorescein region autofluorescence; Compound autofluorescence, 480/540 nm, fluorescein-equivalent; stronger effect = higher value; max fluorescein-equivalent concentration, M; 59,000 tested, 0.91% active; AID 593; in the data active = max fluorescein-equivalent concentration above about 10 nM; inconclusive = between about 1.1 nM and that limit
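Compounds (23 nL) in 100 mM Tris pH 8.0, 15 min at room temperature, then fluorescence read at 480 nm excitation/540 nm emission. Signal converted to fluorescein-equivalent concentration from an on-plate fluorescein standard curve.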
Rhodamine fluor: rhodamine region autofluorescence; Rhodamine-region fluorescence, 547/598 nm, Tris buffer; stronger effect = higher value; max dye-equivalent concentration, M; 59,000 tested, 0.05% active; AID 594; in the data active = max dye-equivalent concentration above about 11 nM; inconclusive = between about 1.1 nM and that limit
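Intensities are converted to rhodamine-equivalent concentration using a six-point rhodamine standard on each plate. Compounds sit 15 min at room temperature in 100 mM Tris buffer, pH 8.0; read uses the 547/598 nm excitation/emission pair.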
TexasRed autofl: compound fluoresces in the Texas Red spectral region; 59,000 tested, 0.06% active; Compound fluorescence, Texas Red channel, 547/618 nm; stronger effect = higher value; max dye-equivalent concentration, M; in the data active = max dye-equivalent concentration above about 10 nM; inconclusive = between about 1.1 nM and that limit
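Compound titrations in 100 mM Tris pH 8.0 were incubated 15 min at room temperature and read at 547 nm excitation / 618 nm emission. Texas Red six-point standard curve on each plate converted fluorescence to dye-equivalent concentration.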
A647 autofl: A647 region autofluorescence | 59,000 tested, under 10 active | Compound fluorescence, A647 channel (570/671 nm), Tris buffer | max dye-equivalent concentration, M
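Fluorescence read (570 nm ex, 671 nm em) after 15 min RT incubation of compounds in 100 mM Tris buffer, pH 8.0; values expressed as dye-equivalent concentration against a six-point A647 standard series on each plate.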
Of the large screens only hits and unclear results are named; the others gave an inactive call; ! = a repeat was not active. A selection: hits, their analogues and other compounds. The true share with any hit is near 0.95%. Unless noted, the rule behind the calls is not given here.

CNc1ccc2oc(C[C@@H]3O[C@@]4(CC[C@H]3C)O[C@@H]([C@@H](C)C(=O)c3ccc[nH]3)[C@@H](C)C[C@H]4C)nc2c1C(=O)O	Fluorescein fluor inconclusive
OC[C@H]1CCCN2CCCC[C@@H]12	none
O=c1[nH]c(=O)n(CCC2=CCCCC2)c(O)c1C=NCCN1CCNCC1	none
COc1cc(C=C(C#N)C#N)cc(O)c1O	Fluorescein fluor 2.52e-08M
COc1ccc(C[C@@H]2NC[C@H](O)[C@H]2OC(C)=O)cc1	Fluorescein fluor inconclusive
